Measured values from PubChem BioAssay AID720485 (Milwaukee Institute for Drug Discovery, 2013).
This is one part of the list. Values without a mark were called inactive. The source made the active and inactive calls.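 How the source made its calls: active means percent inhibition of 50% or more; inactive means the rest.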

tested on: Hepatitis C virus NS3 helicase; test: NS3h DNA-binding blockers re-examined – biochemical, fluorescence polarization, ChemBridge library, confirmation (AID 720485); settings: NS3h binding to Cy5-dT15 DNA, at 100 µM, hits give high values

Structure (SMILES)	inhibition
CCOc1ccc(C=C2C(=O)NC(=O)NC2=O)cc1Cl	16.1%
C=CCN1C(=O)/C(=C\c2cc(OC)c(O)c([N+](=O)[O-])c2)C(=O)NC1=S	37.2%
COc1cc(C=C2C(=O)NC(=O)NC2=O)ccc1OCCOc1ccc([N+](=O)[O-])cc1	2.33%
O=C(NC(=S)Nc1ccc(-c2nc3cc(Cl)ccc3o2)cc1)c1ccco1	11.8%
COc1ccc(N2C(=O)C=CC2=O)c([N+](=O)[O-])c1	65.8% (active)
COc1ccc(C(=O)Oc2ccc3oc(=O)cc(C)c3c2)cc1OC	0.212%
Cc1ccc(C(=O)C[n+]2cc(-c3ccccc3)n3c2CCCCC3)cc1	0.212%
COc1cc(/C(O)=C(\C#N)c2nc3ccccc3n2C)cc(OC)c1OC	7.62%
N#Cc1c(N)nc2sc(C(=O)Nc3ccccc3)c(N)c2c1-c1ccco1	4.44%
Cc1ccc(C(=O)NCCNc2ccc([N+](=O)[O-])cc2)cc1	16.1%
O=c1c2c(nc3cc(-c4cccc(F)c4)[nH]n13)CCS2	41.5%
O=C1NC(=O)C(=Cc2cc([N+](=O)[O-])cc(Br)c2O)C(=O)N1	19.3%
CCN(CC)c1ccc(C=C2C(=O)N(C)C(=O)N(C)C2=O)c(O)c1	12.9%
CC(C)(C)N1C(=O)NC(=O)C(=Cc2cccs2)C1=O	20.3%
CCN(CC)c1ccc(NC(=O)/C(=C\c2ccccc2)NC(C)=O)cc1	23.5%
